# Assay outcomes from PubChem.
# Hits are enriched below; roughly 10% of the tested compounds scored in any of these assays.
# CCT modulator = changes cytosolic chaperonin activity; hit rate 0.3% among 360,000; activity change, % (concentration not given with the values), hits read low; purified chaperonin ATPase assay, HTRF ADP detection, 30 min; in the data active means activity change below about -30%
#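 Nucleotide hydrolysis assay: TRiC at 20–40 nM final (set by batch activity) with 10 uM ATP, 30 min at 37 °C, in presence of 76 uM compound. Detection by competitive ADP HTRF, 30 min ambient.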
# PLK1 PBD inh = PLK1 (human) polo-box domain binding inhibition; P53350; Plk1 PBD binding of FITC phosphopeptide, fluorescence polarization; Potency, µM, for the others: max response, negative = inhibition, actives largely listed as inhibitors; hit rate 2.8% among 360,000; AID 720504; further: potency means the concentration at half of the fitted maximal effect; series mostly up to about 57 µM; nearly all actives have a fitted effect of over 65% in size
# Target sequence (P53350 whole entry, looked up, the tested form may be a part): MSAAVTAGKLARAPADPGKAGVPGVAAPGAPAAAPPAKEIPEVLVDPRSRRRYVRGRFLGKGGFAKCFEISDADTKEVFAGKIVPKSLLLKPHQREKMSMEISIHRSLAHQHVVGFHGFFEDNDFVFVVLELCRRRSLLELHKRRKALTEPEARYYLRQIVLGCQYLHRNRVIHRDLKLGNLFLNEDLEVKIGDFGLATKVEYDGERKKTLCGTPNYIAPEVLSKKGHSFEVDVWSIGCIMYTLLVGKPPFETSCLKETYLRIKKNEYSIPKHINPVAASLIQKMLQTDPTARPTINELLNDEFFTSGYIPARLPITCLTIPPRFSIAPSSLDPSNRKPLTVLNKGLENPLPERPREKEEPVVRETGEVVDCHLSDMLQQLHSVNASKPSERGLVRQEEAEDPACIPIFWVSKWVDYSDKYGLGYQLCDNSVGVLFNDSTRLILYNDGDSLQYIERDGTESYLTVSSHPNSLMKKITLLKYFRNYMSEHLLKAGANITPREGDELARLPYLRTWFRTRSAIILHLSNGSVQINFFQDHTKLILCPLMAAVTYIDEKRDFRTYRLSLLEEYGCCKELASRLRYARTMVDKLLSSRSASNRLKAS
# MmCpn inh = blocks the Methanococcus maripaludis chaperonin Mm-Cpn; Potency, µM (titrated, usually from 76.9 µM), for inactives: at the top dose activity, negative = inhibition, most hits filed as inhibitors; hit rate 0.031% among 330,000; purified Mm-Cpn ATPase, ADP Transcreener TR-FRET; further: potency means the concentration at half of the fitted maximal effect; nearly all actives have a fitted effect of over 80% in size
#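 Eu-cryptate anti-ADP/ADP-d2 competition gives a ratio inversely related to ADP. Enzyme at 25 nM was pre-exposed to compound for 10 min, then given 10 uM ATP for 30 min, 37°C throughout.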
# VDR inhibitor = vitamin D3 receptor (human) inhibition; P11473; VDR-SRC2-3 peptide fluorescence polarization, 2 h; Potency, µM, inactives show max response, negative = inhibition, hits mostly inhibitors; hit rate 0.93% among 400,000; further: potency means the concentration at half of the fitted maximal effect
#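 Fluorescence polarization assay measuring small-molecule disruption of VDR binding to the coregulator peptide SRC2-3. Compounds were pin-transferred (23 nl) into the reagent mix and incubated 2 h at room temperature before reading.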
# G9a inh = blocks human histone lysine methyltransferase G9a. Q96KQ7. G9a H3K9 monomethylation, AlphaScreen, 2 h. Potency, µM (titrated, usually from 102 µM), without a hit: at the top dose activity, negative = inhibition, actives largely listed as inhibitors. hit rate 8.8% among 350,000. AID 504332; further: potency means the concentration at half of the fitted maximal effect; nearly all actives have a fitted effect of over 75% in size
#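 Readings reflect AlphaScreen signal from monomethyl-H3K9 antibody detection. HMT at 20 nM; substrate b-H3K9 500 nM; cofactor SAM 20 uM; 2 h RT reaction; compounds tested as titrations in qHTS with 15 min preincubation.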
# Sfp inh = Sfp phosphopantetheinyl transferase inhibition; Q9F4F7; Biochemical Sfp PPTase activity, qHTS; Potency, µM, inactives show largest response in the series, negative = inhibition, usual class: inhibitors; hit rate 3.5% among 310,000;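 further: the enzyme is Sfp with the accession as filed and its product quenches rhodamine fluorescence; potency means the concentration at half of the fitted maximal effect; 0% = enzyme reaction without inhibitor and -100% = no enzyme wells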
#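 Fluorescence-quenching assay with 15 nM Sfp, 5 uM rhodamine-CoA and 12.5 uM BHQ-2-labelled ybbR peptide in pH 7.6 Hepes/MgCl2 buffer. Enzyme was pre-incubated with compound for 15 min at room temperature. Rate was taken from the 30-min fluorescence change (525/598 nm).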
# * hit, by the source's call; ? = inconclusive; · = no result shown; ! = not confirmed by another sample; [ ] = dose if it differs, or a comment. Unless noted, the call rests on the fitted dose curve; in most records, active means well fitted curve in the direction sought with a large enough effect; inconclusive means small, poorly fitted or top-dose-only effect, or another doubt; inactive means no such curve, though single readings can be large; an effect the other way counts as inactive or inconclusive. Unless noted, on the % scale 0 is the no-effect control and ±100 the full control effect.
SMILES,CCT modulator,PLK1 PBD inh,MmCpn inh,VDR inhibitor,G9a inh,Sfp inh
CCCC1C2C(=O)N(c3ccccc3)C(=O)C2ON1c1ccccc1 (stereo unspecified),-4.0,-4.5%,-2.2%,11.0%,8.5%,18.3%
O=C(CN1c2ccccc2Sc2ccccc21)N/N=C/c1ccccc1,-3.1,17.8%,2.4%,4.9%,-23.2%[59 µM],16.5%
COc1ccc(CCNC(=O)C(=O)NCC2CCCN2S(=O)(=O)c2ccccc2)cc1OC (stereo unspecified),-3.4,0.9%,0.1%,-15.9%,?,·
CCOC(=O)c1cc(-c2ccc(C)o2)nn1CCC#N,-0.5,-4.8%,-12.8%,0.0%,12.6µM*,-21.0%
CN1CCN(S(=O)(=O)c2cccc(C(=O)Oc3ccc(C(C)(C)C)cc3)c2)CC1,0.6,-8.9%,2.0%,-7.5%,50.1µM*,·
Cc1n[nH]c(C)c1CCC(=O)N/N=C/c1c(C)[nH]c2ccccc12,-0.7,1.9%,-1.1%,9.4%,6.0%,15.7%
CC(C)(C)n1nnnc1C(c1cccc(C#N)c1)N1CCCCCC1 (stereo unspecified),-0.9,-8.1%,2.5%,15.4%,70.8µM*,0.9%
CON(c1nc(Cl)nc(N(C)C)n1)S(=O)(=O)c1ccc(C)cc1,-3.9,26.7µM*,0.9%,-23.2%,-33.3%,0.3%
CCN(CC)c1ccc(C2C(C(=O)OCCOC(C)C)=C(C)NC3=C2C(=O)CCC3)cc1 (stereo unspecified),-11.3,-5.4%,-26.7%,1.4%,10µM*,-1.3%
Cc1cc(C)c(NC(=O)c2cc(CN3CCOCC3)on2)c(C)c1,·,·,·,10.0%,14.3%[59 µM],·
Nc1c(C(=O)O)sc2nc(-c3ccccc3)c3c(c12)CCCC3,-1.4,?,-3.6%,-25.1%,6.31µM*,35.5µM*
CC(=O)N[C@H](CC(C)C)C(=O)O,·,·,·,-9.0%,-11.9%[2.33 µM],-4.8%
COc1cc(CNc2ccc3[nH]c(=O)[nH]c3c2)cc(Cl)c1OCC(=O)NC(C)(C)C,-2.9,?,-1.2%,-4.6%,?,11.2µM*
COc1ccccc1OC(=O)c1cc2ccccc2oc1=O,3.2,-7.6%,0.8%,3.9%,34.7%,21.6%
Cc1cc(NC(=O)COc2cccc3cccnc23)no1,·,·,-1.9%,·,?,-26.4%
CCCOC(=O)C1=C(C)NC2=C(C(=O)C(C(=O)OC)C(C)C2)C1c1ccc(N(CC)CC)cc1 (stereo unspecified),-2.7,-7.0%,-2.8%,4.6%,3.55µM*,-10.7%
CCOc1cc(-c2nnc(SCC(=O)NCCCOC)nc2-c2ccc(OC)c(OCC)c2)ccc1OC,·,·,·,4.4%,?,·
CN(C)S(=O)(=O)c1ccc2c(c1)N(CC(=O)N1CCN(c3ccc(F)cc3)CC1)CCS2,·,·,·,21.2%,-26.9%[59 µM],·
O=C(NC(=S)Nc1nc2ccc(F)cc2s1)c1ccco1,0.5,-3.7%,-6.7%,18.8%,-0.4%,56.2µM*
c1ccc(-c2nc3ccccc3[nH]2)cc1,-1.1,-13.4%,0.7%,-5.7%,-2.7%[12.7 µM],19.7%
Cc1ccc(C)c(N2CCN(C3(c4ccccc4)C(=O)c4ccccc4C3=O)CC2)c1,·,·,·,-4.2%,7.08µM*,·
O=C(NCc1ccc(F)cc1)C1CCC(CNS(=O)(=O)c2ccccc2)CC1 (stereo unspecified),1.4,26.7µM*,-0.4%,?,19.2%,6.2%
CC[C@H](C)[C@@H](CN[C@H](C)CNC)NCCC(c1ccccc1)c1ccccc1,-1.7,-3.0%,-1.0%,-13.0%,44.7µM*,16.6%
CCCc1cc(=O)n2[nH]c(NC(=O)c3ccccc3Cl)nc2n1,·,·,·,4.3%,2.1%[59 µM],·
O=c1c(-c2cccs2)nc2cnc(Oc3cccc(Cl)c3)nc2n1C[C@H]1CCCO1,·,·,·,5.4%,-6.6%[12.7 µM],13.1%
SMILES,CCT modulator,PLK1 PBD inh,MmCpn inh,VDR inhibitor,G9a inh,Sfp inh
N#C/C(=C\c1ccc(N2CCOCC2)o1)c1nc2ccccc2[nH]1,-1.5,65.9%,-10.1%,-0.5%,?,31.6µM*
CCOC(=O)c1c(CSC(=N)N)n(-c2ccc(C)cc2)c2cc(Br)c(OC(C)=O)cc12,-2.7,-7.5%,-5.3%,-10.1%,·,44.7µM*
CCOc1ccc(NC(=O)CSc2ccc(-c3sc(-c4ccccc4)nc3C)nn2)cc1,·,·,·,9.8%,-5.0%[59 µM],·
CCOC(=O)c1ccc(S(=O)(=O)Nc2cc(C(=O)O)ccc2Cl)cc1,1.8,?,0.6%,?,7.94µM*,?
CCn1nc(C)c(CNC(=O)c2cc(COc3cncc(Cl)c3)on2)c1C,0.3,23.8µM*,0.5%,?,23.8%,5.9%
CCOc1ccc(NC(=O)NCCN2CCN(c3cc(Cl)ccc3C)CC2)cc1,·,·,·,-19.1%,-13.3%[59 µM],·
Cc1ccc(NC(=O)c2ccncc2)cc1S(=O)(=O)N(C)C,-2.1,4.0%,0.5%,-4.8%,50.1µM*,15.2%
Cc1ccc(OCCSc2nc3ccccc3n2CC(=O)N2CCCCC2)c(C)c1,·,·,·,6.8%,14.1µM*,·
COc1ccccc1CNCC(=O)N1CC(=O)Nc2ccccc21,-1.3,?,-3.7%,-2.4%,10µM*,-28.6%
Cc1ccnc(Nc2nc(-c3ccccc3)cs2)c1,-2.4,0.6%,-0.5%,1.3%,-2.4%,6.6%
COc1ccc(N2C(=O)CCSC23C(=O)N(Cc2ccc(F)cc2)c2ccccc23)cc1Cl (stereo unspecified),·,·,·,3.2%,?,·
CSC1=NCCN1C(=O)c1c(F)cccc1Cl,-3.0,-1.5%,-0.4%,-14.6%,50.1µM*,8.5%
CCOC(=O)C(C)N1C(=O)S/C(=C\c2ccc(-c3ccccc3C(=O)O)o2)C1=O (stereo unspecified),1.4,?,-1.7%,-18.1%,10µM*,-16.7%
O=C(O)c1cc(NS(=O)(=O)c2ccc(N3CCCCC3)c([N+](=O)[O-])c2)cc(C(=O)O)c1,0.8,-20.4%,-2.0%,-3.0%,13.1%[59 µM],24.8%
CSCC[C@H](NC(=O)c1ccc(Cl)c(S(=O)(=O)N2CCCC2)c1)c1nc2ccccc2[nH]1,0.0,-0.6%,0.7%,2.2%,35.5µM*,-1.2%
Cc1ccc2c(c1)c1c(n2CC(O)CNC(CO)(CO)CO)CCCC1 (stereo unspecified),0.9,-5.3%,-1.4%,3.5%,50.1µM*,19.3%
Fc1ccccc1-n1[nH]nnc1=S,0.5,?,·,44.7µM*,7.94µM*,25.1µM*
Cc1ccc2nc(NCc3ccccc3Cl)c3nnnn3c2c1,·,·,·,-7.7%,6.1%[59 µM],·
CCOc1cccc2sc(N(CCN(C)C)C(=O)c3ccc(Br)s3)nc12,-29.8,-6.8%,0.0%,14.4%,10.2%[59 µM],12.5%
Cc1c(CC(=O)NCc2ccccc2Cl)c(=O)oc2cc(O)ccc12,·,·,·,8.3%,-32.1%[59 µM],·
Cc1cccc(C)c1NC(=O)Cn1nc(C)c2sc3ccccc3c2c1=O,·,·,·,1.9%,-47.8%[59 µM],·
Clc1ccc([C@H](Cn2ccnc2)OCc2c(Cl)cccc2Cl)c(Cl)c1,·,·,·,?,-30.3%[21.5 µM],1.8%
N=C1/C(=C\c2ccc(OC(=O)c3ccccc3)cc2)C(=O)N=C2SC(N3CCOCC3)=NN12,-0.1,23.8µM*,0.5%,-4.6%,?,-15.1%
CCCCNC(=O)c1sc(=S)n(-c2ccccc2OC)c1N,-1.5,26.7µM*,-0.1%,-2.6%,15.8µM*,44.7µM*
